High-throughput results: PubChem BioAssay, several laboratories
In the library only some 3.3% were active in any assay of this set; here they are far more common.
MazEF act: increases E. coli MazEF RNase cleavage of RNA; 350,000 tested, 0.32% active; FAM/BHQ RNA-DNA oligo cleavage fluorescence, 5 h; P0AE70; activation, % at 20 µM; in the data active = activation above about 50%
Target sequence (P0AE70 whole entry, looked up): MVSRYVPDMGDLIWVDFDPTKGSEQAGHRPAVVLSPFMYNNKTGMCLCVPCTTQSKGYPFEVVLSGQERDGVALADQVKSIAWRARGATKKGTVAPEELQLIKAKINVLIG
BoNT-F LC inh: blocks Botulinum neurotoxin F light chain protease. inhibition, % at 10 µM. Multiplex microsphere protease cleavage assay, flow cytometry. 360,000 tested, 0.22% active. AID 588497; in the data active = inhibition above about 35%, passing the limit was not always enough; inconclusive = no clear call, values can overlap the other calls; also: plate controls were buffer without enzyme for full effect and enzyme alone for no effect
Bead autofluor: counter-screen for toxin protease inhibitors: compound fluorescence; compound autofluorescence counterscreen, microsphere flow cytometry; stronger effect = higher value; 360,000 tested, 3.1% active; fluorescence intensity (test concentration not listed); in the data active = fluorescence intensity above about 16000; inconclusive = no clear call, values can overlap the other calls
SSB-PriA inh: K. pneumoniae PriA-SSBct interaction inhibition | AlphaScreen SSBct-PriA binding, biotinylated peptide | inhibition, % at 33 µM | 430,000 tested, 0.6% active | AID 1272365; in the data active = inhibition mostly above about 37%, no sharp cut-off; inactive = mostly below about 20%;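 also: plate controls were negative control peptide for no effect and reference peptide for full effect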
Anthrax LF inh2: anthrax lethal factor protease inhibition. P15917. multiplex microsphere protease cleavage assay, LF. inhibition, % at 10 µM. 360,000 tested, 0.12% active. AID 588501; also: plate controls were buffer without enzyme for full effect and enzyme alone for no effect
BoNT A protease: inhibitors of Botulinum neurotoxin A light chain protease; multiplex microsphere protease substrate cleavage, flow cytometry; inhibition, % at 10 µM; 360,000 tested, 0.17% active; AID 588499; also: plate controls were buffer without enzyme for full effect and enzyme alone for no effect
Active calls of the source: *; ? = inconclusive; nt = not tested or not shown. Rule as the data show it, unless noted: active = inhibition above about 30%; inconclusive = no clear call, values can overlap the other calls; inactive = below that.

SMILES	MazEF act	BoNT-F LC inh	Bead autofluor	SSB-PriA inh	Anthrax LF inh2	BoNT A protease
Cc1nn(Cc2c(F)c(F)c(F)c(F)c2F)c(C)c1NC(=O)c1nn(C)cc1[N+](=O)[O-]	2	1	22913*	-13	1	?
CSc1ccc(/C=N/n2nnnc2N)cc1	2	1	22907*	nt	-1	1
CCOC(=O)C1=C(C)NC(C)=C(C(=O)OCC)C1c1ccc(-c2nc3ccccc3s2)o1	nt	nt	nt	-15	nt	nt
COCC1CCCN(Cc2cn3ccccc3n2)C1 (centres undefined)	nt	nt	nt	-23	nt	nt
O=c1c2cc(N3CCOCC3)ccc2[nH]c(=S)n1Cc1ccccc1	nt	nt	nt	3	nt	nt
CC[C@H](C)c1ccccc1OCC(=O)Nc1ccc(S(=O)(=O)Nc2nc(C)cc(C)n2)cc1	nt	nt	nt	5	nt	nt
Cc1cc(N(C)N=Cc2ccccc2)nc(-c2ccccc2O)n1	nt	nt	nt	-16	nt	nt
Clc1ccc(Cc2nnc3sc(-c4cccnc4)nn23)cc1	nt	nt	nt	-25	nt	nt
COc1ccc([C@@H]2C[C@H]3CN(Cc4ccccc4OC)C(=O)[C@]34CCCN24)cc1C	3	32	19989*	9	8	-4
O=C(N/N=C/c1c(O)ccc2ccccc12)c1ccc(CO)nc1	-170	40*	3979	nt	6	15
CCOC(=O)CSC(C)C(=O)Nc1nnc(C)s1 (centres undefined)	nt	nt	nt	-13	nt	nt
COc1ccc2nc(-c3ccc(Cl)c(NC(=O)c4c(OC)cccc4OC)c3)cn2n1	nt	nt	nt	-9	nt	nt
CCOC(=O)c1nn(-c2ccc(Cl)cc2)c2nc(-c3ccc(C)cc3)c(C#N)c(=O)n12	-6	2	2938	-13	3	0
C=CCc1cccc2ccc(=O)oc12	1	37*	6128	1	19	4
COc1ccc(Nc2nc(NC(C)(C)C)nc(N3CCCC3)n2)c(OC)c1	2	-26	11826	44*	-6	-2
O=C(Cn1c(=O)c2cc(Cl)ccc2n2nncc12)NCCc1cccs1	nt	nt	nt	-15	nt	nt
CCOc1ccc(-c2cc(=O)n(CC(=O)N3CCc4ccccc4C3)cn2)cc1	nt	nt	nt	1	nt	nt
Cc1cc(C)c2[nH]c(=O)c(C(c3nnnn3CC3CCCO3)N3CCCC(C)C3)cc2c1 (centres undefined)	15	9	11124	-3	-9	0
O=c1[nH]c2cc3c(cc2cc1CN(Cc1cccnc1)Cc1nnnn1Cc1ccco1)OCCO3	54*	4	7366	2	1	2
CC(C)NC(=O)c1nc2ccccc2s1	-1	4	19111*	-22	-7	5
COc1ccc(C2CC(=O)CC(=O)C2n2cncn2)cc1 (centres undefined)	7	3	21795*	-8	-2	1
Cc1nnc(C2CCCN(C(=O)C(C)(C)C)C2)s1 (centres undefined)	nt	nt	nt	0	nt	nt
O=C(COc1ccccc1F)c1ccc(O)cc1O	9	6	20781*	-11	-5	4
C[C@@H](C(=O)Nc1nccs1)N1C(=O)C2CC=CCC2C1=O (some centres undefined)	5	8	3580	-4	-2	0
CC(=O)Nc1cccc(C(=O)NN=Cc2ccccc2F)c1	nt	nt	nt	3	nt	nt
SMILES	MazEF act	BoNT-F LC inh	Bead autofluor	SSB-PriA inh	Anthrax LF inh2	BoNT A protease
COC(=O)c1ccc(C(=O)NCCCn2ccnc2-c2ccccc2)cc1	nt	nt	nt	-14	nt	nt
CCOC(=O)c1c(SC)nc(=O)[nH]c1C	nt	nt	nt	-6	nt	nt
CCOc1ccc(-c2csc(C3COc4ccccc4O3)n2)cc1 (centres undefined)	-5	-3	23266*	-21	0	1
CC1=C(C(N)=O)C(/C(C)=C/c2ccccc2)n2ncnc2N1 (centres undefined)	nt	nt	nt	-12	nt	nt
COCCN(CCOC)c1cc(-c2ccccc2)ncn1	nt	nt	nt	-8	nt	nt
COc1ccc(N2CC(c3n[nH]c(=S)o3)CC2=O)cc1Cl (centres undefined)	nt	nt	nt	-12	nt	nt
CCOC(=O)n1c(=O)oc2cc(S(=O)(=O)N3CCCCC3)ccc21	0	1	23136*	-26	0	0
COC(=O)N1CC(c2ccccc2)CC1=O (centres undefined)	-10	3	19692*	-23	0	1
CC(Oc1ccc(Cl)cc1Cl)C(=O)Nc1nc(-c2cc(Cl)ccc2Cl)cs1 (centres undefined)	nt	nt	nt	-8	nt	nt
Cc1ccnc(NC(=O)c2cc(-n3cnnc3)ccc2Cl)c1	2	0	22908*	-21	2	?
CCOC(=O)c1c(NC(=S)Nc2ccccc2)sc2c1CCC2	nt	nt	nt	-7	nt	nt
Cc1ccc(S(=O)(=O)NCc2nnc(SCC(=O)Nc3cccc(C)c3C)n2C)cc1	-4	-1	21005*	1	0	-1
COc1ccc(-c2csc(NC(=O)CS(=O)(=O)c3ccccc3)n2)cc1	3	-4	5656	3	-2	0
